Screening results deposited in PubChem BioAssay by National Center for Advancing Translational Sciences (NCATS).
Tb PYK inh = T. brucei pyruvate kinase inhibition | Q57TT1 | TbPYK enzyme, Kinase-Glo Plus ATP luminescence, 45 min | 410,000 tested, 0.12% active | Potency, µM (doses to about 76.8 µM), for the others: at the top dose activity, negative = inhibition, most hits filed as inhibitors; also: nearly all actives have a fitted effect of over 50% in size
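Activity of T. brucei pyruvate kinase was followed by Kinase-Glo Plus luminescence after the enzyme reacted 45 min at room temperature with 130 uM ADP (final) and substrate. Test compounds were added before ADP at multiple concentrations.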
AmpC detergent = AmpC beta-lactamase inhibition with detergent present; AID 485294; 370,000 tested, 0.041% active; Potency, µM (series often up to 114 µM), inactives show at the top dose activity change, negative = inhibition, usual class: inhibitors; AmpC hydrolysis of nitrocefin, absorbance 480 nm, 0.01% Triton;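 also: 0% = no-compound wells and -100% = no-enzyme wells; nearly all actives have a fitted effect of over 25% in size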
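AmpC (5.3 nM in the dispensed reagent) in 20 mM phosphate pH 7.0 with 0.01% (detergent screen) or 0.0001% Triton X-100 was preincubated with compounds for 15 min at room temperature. Nitrocefin was then added from an 800 uM solution, and hydrolysis was followed at 480 nm.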
Giardia FBPA inh-1 = Giardia lamblia aldolase inhibition. Potency, µM (series often up to 59.6 µM), for inactives: at the highest dose activity, negative = inhibition, hits mostly inhibitors. purified Giardia FBPA. A8B2U2. AID 2451. 290,000 tested, 0.71% active; also: nearly all actives have a fitted effect of over 55% in size
Target sequence (A8B2U2 whole entry, looked up): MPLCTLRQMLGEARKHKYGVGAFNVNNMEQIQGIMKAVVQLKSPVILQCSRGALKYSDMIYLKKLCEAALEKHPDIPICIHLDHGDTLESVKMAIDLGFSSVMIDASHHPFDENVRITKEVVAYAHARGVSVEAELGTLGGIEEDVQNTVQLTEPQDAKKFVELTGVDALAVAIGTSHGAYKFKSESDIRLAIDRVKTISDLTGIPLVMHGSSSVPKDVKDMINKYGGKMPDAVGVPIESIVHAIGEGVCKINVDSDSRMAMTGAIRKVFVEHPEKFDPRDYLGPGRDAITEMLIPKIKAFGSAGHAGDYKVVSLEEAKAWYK
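40 nM FBPA preincubated 10 min at RT with compound (up to 57.5 uM final), then substrate plus GAPDH/TPI/NAD/arsenate coupling and diaphorase/resazurin added. Fluorescence read after 20 min at RT, 525/598 nm.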
LmPK inhibitor = blocks Leishmania mexicana pyruvate kinase activity. Q27686. purified LmPK, Kinase-Glo ATP luminescence, 1 h. Potency, µM (series often up to 57.5 µM), for inactives: top-dose activity change, negative = inhibition, actives largely listed as inhibitors. 290,000 tested, 0.37% active. AID 1721
Target sequence (Q27686 whole entry, looked up): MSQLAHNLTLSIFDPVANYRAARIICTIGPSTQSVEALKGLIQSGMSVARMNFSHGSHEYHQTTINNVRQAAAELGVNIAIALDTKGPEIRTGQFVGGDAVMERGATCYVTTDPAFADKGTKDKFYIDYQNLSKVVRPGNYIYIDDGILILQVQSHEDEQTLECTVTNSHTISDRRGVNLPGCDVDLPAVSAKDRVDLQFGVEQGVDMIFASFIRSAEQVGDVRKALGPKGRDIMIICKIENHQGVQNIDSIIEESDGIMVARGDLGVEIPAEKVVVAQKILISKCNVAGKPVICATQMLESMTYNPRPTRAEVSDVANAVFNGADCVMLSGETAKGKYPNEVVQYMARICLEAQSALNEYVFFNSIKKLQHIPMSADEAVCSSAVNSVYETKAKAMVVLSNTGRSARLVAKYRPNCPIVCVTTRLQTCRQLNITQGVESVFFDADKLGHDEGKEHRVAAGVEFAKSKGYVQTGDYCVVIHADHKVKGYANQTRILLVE
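Purified LmPK (0.1 nM) with 0.5 mM PEP and 0.1 mM ADP in imidazole buffer pH 7.2 with MgCl2/KCl, 1 h at room temperature. ATP formed was read by luciferase luminescence and normalized to no-enzyme and uninhibited controls.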
AmpC no deterg = AmpC beta-lactamase inhibition without detergent; P00811; AmpC nitrocefin hydrolysis, absorbance 480 nm, 0.0001% Triton; Potency, µM (series often up to 57.1 µM), inactives show at the highest dose activity change, negative = inhibition, usual class: inhibitors; 330,000 tested, 0.52% active;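 also: plate controls were no compound for no effect and no enzyme for full effect; nearly all actives have a fitted effect of over 20% in size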
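20 mM phosphate pH 7.0 + 0.01% (detergent screen) or 0.0001% Triton X-100; 5.3 nM AmpC reagent; cpd preinc 15 min RT; nitrocefin (800 uM stock) to start; A480 q20 s × 4 min; Activity was normalised to no-enzyme and no-compound control wells.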
RE007 growth inh = less growth of the S. pombe RE007 Vpr strain; 360,000 tested, 0.21% active; S. pombe RE007 Vpr strain, BacTiter-Glo ATP luminescence, 24 h; Potency, µM (top dose mostly 92.2 µM), without a hit: top-dose activity change, negative = less growth, hits mostly inhibitors; AID 651644; active = well fitted falling curve with a large enough effect; inconclusive = small, poorly fitted or top-dose-only effect; inactive = no such curve, though single readings can be large or run the other way; also: nearly all actives have a fitted effect of over 50% in size
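Fission yeast RE007 carrying one integrated HIV-1 vpr copy, seeded at OD 0.01 in PMG+AL medium with 23 nL pinned compound. Grown 24 h at 30 degrees; viability read by BacTiter-Glo luminescence after 5 min.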
Giardia growth = blocks growth of Giardia lamblia trophozoites; shares compounds with Giardia FBPA inh-1; Giardia lamblia trophozoite growth inhibition; Potency, µM (series often up to 57.5 µM), for the others: top-dose activity change, negative = inhibition, actives largely listed as inhibitors; 1,500 tested, 5% active;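 also: trophozoites exposed to compound for 48 h at 37 °C; nearly all actives have a fitted effect of over 70% in size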
Mammalian tox = toxic to mammalian cells in Giardia aldolase counter-screen | mammalian cell viability counter-screen, qHTS | 1,500 tested, 4% active | Potency, µM (doses to about 57.5 µM), without a hit: at the highest dose viability change, negative = toxicity, usual class: inhibitors | shares compounds with Giardia FBPA inh-1 | AID 2786;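 also: Chinese hamster ovary cells used as mammalian cytotoxicity surrogate; viability measured as cellular ATP by luminescence; compound exposure lasted 48 h before reading; nearly all actives have a fitted effect of over 60% in size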
Giardia FBPA inh-2 = confirmation of Giardia fructose-bisphosphate aldolase inhibitors. shares compounds with Giardia FBPA inh-1. purified Giardia aldolase enzyme activity, qHTS. Potency, µM (titrated, usually from 57.5 µM), without a hit: top-dose activity change, negative = inhibition, most hits filed as inhibitors. 1,500 tested, 5% active. AID 2787; also: nearly all actives have a fitted effect of over 45% in size
Rabbit FBPA inh = blocks rabbit muscle aldolase in Giardia aldolase selectivity test | shares compounds with Giardia FBPA inh-1 | Rabbit muscle FBPA enzyme inhibition, selectivity counter-screen | Potency, µM (highest dose often 57.5 µM), without a hit: at the top dose activity, negative = inhibition, hits mostly inhibitors | 1,500 tested, 4% active | AID 2794; also: nearly all actives have a fitted effect of over 60% in size
GAPDH counter = counter-screen for Giardia aldolase inhibitors: GAPDH coupling enzyme. shares compounds with Giardia FBPA inh-1. GAPDH coupling enzyme counterscreen, biochemical, qHTS. Potency, µM (doses to about 57.5 µM), for inactives: at the top dose activity change, negative = inhibition, actives largely listed as inhibitors. 1,500 tested, 6% active; also: nearly all actives have a fitted effect of over 55% in size
Numbers without * were called inactive; ? = inconclusive; . = not tested or not shown; [ ] = remark or other dose. In the library only some 1.4% were active in any assay of this set; here they are far more common. Unless noted, calls follow the shape of the dose curve; as a rule, active = well fitted curve in the direction sought with a large enough effect; inconclusive = small, poorly fitted or top-dose-only effect, or another doubt; inactive = no such curve, though single readings can be large; an effect the other way counts as inactive or inconclusive. Unless noted, % is scaled to controls: 0 for no effect and ±100 for the full control effect; potency is read from the fitted curve at half-maximal effect.

SMILES	Tb PYK inh	AmpC detergent	Giardia FBPA inh-1	LmPK inhibitor	AmpC no deterg	RE007 growth inh	Giardia growth	Mammalian tox	Giardia FBPA inh-2	Rabbit FBPA inh	GAPDH counter
COc1ccc(-n2c(C)cc(/C=N/Nc3nnc(C)n3N)c2C)cc1	0%	?	6.3µM*	0%	44%	-2%	9%[10.4 µM]	10%	20µM*	?	?
CCNC(=S)N1CCN(Cc2ccccc2)CC1	2%	-9%	?	-5%	-9%	-11%	.	.	.	.	.
CCCCc1c(O)nc(SC2CC(=O)N(c3ccc(C(=O)OCC)cc3)C2=O)[nH]c1=O (stereo not drawn)	1%	?	7.1µM*	-2%	-43%	33%	-1%[10.4 µM]	0%	-1%	10%	12%
O=C(c1ccccc1)c1ccccc1N1C(=O)C=CC1=O	5µM*	?	16µM*	14µM*	-3%	35µM*	-7%[10.4 µM]	7%	-10%	-19%	-21%
C[C@@H](C(=O)O)c1ccc(C2CCCCC2)c2ccccc12	2%	.	.	.	.	.	.	.	.	.	.
CCS(=O)(=O)N1CCCc2cc(C(=O)Nc3cc([N+](=O)[O-])ccc3C)ccc21	1%	2%	.	.	.	.	.	.	.	.	.
C=CCNC(=S)NS(=O)(=O)c1cccs1	-8%	?	5.6µM*	-1%	-14%	-20%	-13%[38.3 µM]	10%	-14%	10%	-1%
CCN(CC(=O)NCc1ccc(F)cc1)C(=O)CN1CCN(c2ccc(OC)cc2)CC1	-3%	2%	7.9µM*	-11%	3%	3%	-17%	5%	-8%	-10%	1%
CCOC(=O)c1[nH]c(C)c(CCC(=O)N2CCN(c3cc(C)ccc3C)CC2)c1C	0%	-2%	.	.	.	.	.	.	.	.	.
CC1=NN(C(N)=S)C(C)(C)C1	-1%	-6%	11µM*	-6%	0%	13%	-13%	17%	2%	10%	9%
Cc1cc(NC(=O)c2sc(Nc3cccc(C(F)(F)F)c3)nc2N)no1	1%	?	-1%	0%	-35%	21%	.	.	.	.	.
Cc1ccc(NC(=O)NC2CCCCC2)cc1Cl	-16%	-12%	0%	1%	-5%	10%	.	.	.	.	.
CCc1ccccc1NC(=O)Cn1c(=O)n(-c2ccc(C)c(C)c2)c(=O)c2oc3ccccc3c21	-14%	11%	.	.	.	.	.	.	.	.	.
COc1ccc(NC(=S)N2CCCC2)cc1	-22%	-6%	-10%	2%	-2%	-1%	.	.	.	.	.
CC(=O)N1CCC(N(CCN2CCOCC2)C(=S)Nc2ccc(C)cc2)CC1	-8%	-8%	7.1µM*	7%	0%	3%	-19%[38.3 µM]	-13%	2%	12%	5%
CCOC(=O)Cc1c[nH]c(=S)[nH]c1=O	-7%	-3%	18µM*	-1%	-6%	-1%	9%[10.4 µM]	14%	5%	9%	7%
COc1cc(/C=C(\C#N)C(=O)c2c[nH]c3ccccc23)cc(OC)c1O	-3%	7%	7.9µM*	6%[11.5 µM]	-34%	3%	-18%	3%	2µM*	?	?
Cc1ccc(N=Nc2c(O)ccc3n[nH]nc23)cc1	-22%	-8%	16µM*	?	-42%	?	?	-1%	?	-21%	-2%
COc1cc(Br)c(CN2CCCN(C)CC2)cc1OC	2%	?	13µM*	-1%	1%	5%	15%	10%	0%	7%	11%
Cc1c(/C=N\NC(=O)c2ccc(F)cc2)cnn1C	-11%	-10%	-2%	-2%	-16%	4%	.	.	.	.	.
COC(=O)c1sc(NC(=S)NC(=O)c2cc(OC)c(OC)c(OC)c2)nc1C	1%	-11%	3.2µM*	-1%	-11%	-4%	2%[10.4 µM]	-8%	7%	7%	10%
N#Cc1c(N)sc(=S)c2c1CCCC2	-13%	0%	18µM*	5%	-45%	-22%	?	2%	-16%	-15%	-19%
Cc1ccc(-n2nnnc2CNC(=O)C(C)(C)C)cc1C	1%	23%	.	.	.	.	.	.	.	.	.
O=C(CNCc1cccnc1)Nc1cc(C(F)(F)F)ccc1N1CCOCC1	-13%	1%	7.9µM*	-16%	41%	6%	?	-11%	-3%	-4%	4%
CCCCC1(C)NC(=S)N2N1C(=S)NC2(C)CCCC (stereo not drawn)	?	0%	16µM*	3%	-7%	4%	?	21%	10%	2%	13%
SMILES	Tb PYK inh	AmpC detergent	Giardia FBPA inh-1	LmPK inhibitor	AmpC no deterg	RE007 growth inh	Giardia growth	Mammalian tox	Giardia FBPA inh-2	Rabbit FBPA inh	GAPDH counter
C[C@@H](NC(=O)c1coc(=O)c(Br)c1)c1ccccc1	2%	-2%	3%	-2%	-17%	-24%	.	.	.	.	.
Cc1ccc(S(=O)(=O)N(C)Cc2ccc(C(=O)N/N=C3\CCCC(=O)C3)cc2)cc1	-1%	-5%	3%	2%	-59%	.	.	.	.	.	.
NC(N)=NS(=O)(=O)c1ccc(NC(=S)NC(=O)c2ccncc2)cc1	1%	-1%	11µM*	-1%	-11%	3%	4%[10.4 µM]	10%	6%	5%	11%
O=[N+]([O-])c1ccccc1C1Nc2cccc3cccc(c23)N1	26%	4%	?	4%	-30%	-11%	10µM*	-19%	?	-25%	?
O=C(Nc1ccc(NC(=O)c2cccs2)cc1)c1ccc(Br)o1	-7%	-2%	-11%	-10%	-44%	-3%	.	.	.	.	.
COC(=O)c1ccc(CSc2c(C(C)C)cnc3c2c(=O)n(C)c(=O)n3C)cc1	?	4%	.	.	.	.	.	.	.	.	.
S=C(c1ccc(Br)cc1)N1CCN(Cc2ccccc2)CC1	?	-16%	14µM*	6%	2%	-17%	?	-6%	?	?	?
